Bioassay records from PubChem.
Most compounds without a hit are left out; they make up all but 12% or so of the library.
L3MBTL1 inh = qHTS Assay for the Inhibitors of L3MBTL1; AlphaScreen L3MBTL1–H3K9me1 peptide binding; AID 485360, 2010; Potency, µM (titrated, usually from 57.1 µM), inactives show at the top dose activity, negative = inhibition, actives largely listed as inhibitors; hit rate 0.66% among 230,000; note: % is set by controls: 0 for no effect and ±100 for the full control effect; nearly all actives have a fitted effect of over 60% in size
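L3MBTL1 50 nM + b-AHA-H3(1-15)K9me1 75 nM, 30 min RT; compound added, 30 min RT; streptavidin donor/Ni-chelate acceptor beads 10 ug/mL each final, 30 min RT dark; AlphaScreen read.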
HP1b chromo inh = HTS for Inhibitors of HP1-beta Chromodomain Interactions with Methylated Histone Tails | Chromobox protein homolog 1 (Homo sapiens), P83916 | AlphaScreen HP1-beta / biotin-H3K9me3 peptide binding | Potency, µM (doses to about 114 µM), without a hit: at the highest dose activity change, negative = inhibition, actives largely listed as inhibitors | hit rate 0.56% among 390,000; note: nearly all actives have a fitted effect of over 70% in size
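Compound inhibition of the preformed complex between 50 nM HP1-beta and 50 nM biotinylated H3K9me3 peptide was read by AlphaScreen. Buffer was PBS pH 7.4 with 0.01% Tween-20. Incubations ran 30 min at room temperature, with 10 ug/mL donor/acceptor beads.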
Sfp inh = qHTS Assay for Inhibitors of Bacillus subtilis Sfp phosphopantetheinyl transferase (PPTase) | 4'-phosphopantetheinyl transferase ffp (Bacillus subtilis), Q9F4F7 | Biochemical Sfp PPTase activity, qHTS | Potency, µM, for inactives: largest response in the series, negative = inhibition, most hits filed as inhibitors | hit rate 3.5% among 310,000 | AID 1490, 2009;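 note: the enzyme is Sfp with the accession as filed and its product quenches rhodamine fluorescence; 0% = enzyme reaction without inhibitor and -100% = no enzyme wells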
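Buffer: 50 mM Hepes-Na pH 7.6, 10 mM MgCl2, 0.01% Nonidet P-40, 0.01% BSA. Enzyme 15 nM, pre-exposed to compound 15 min; substrates then added and fluorescence change tracked over 30 min.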
G9a block = qHTS Assay for Inhibitors of Histone Lysine Methyltransferase G9a | Potency, µM (titrated, usually from 102 µM), for the others: top-dose activity, negative = inhibition, most hits filed as inhibitors | hit rate 8.8% among 350,000 | G9a H3K9 monomethylation, AlphaScreen, 2 h | AID 504332, 2011 | Histone-lysine N-methyltransferase EHMT2 (Homo sapiens), Q96KQ7; note: % is set by controls: 0 for no effect and ±100 for the full control effect; nearly all actives have a fitted effect of over 75% in size
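Readings reflect AlphaScreen signal from monomethyl-H3K9 antibody detection. HMT at 20 nM; substrate b-H3K9 500 nM; cofactor SAM 20 uM; 2 h RT reaction; compounds tested as titrations in qHTS with 15 min preincubation.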
BAZ2B inh = qHTS Assay for Inhibitors of BAZ2B. Bromodomain adjacent to zinc finger domain protein 2B (Homo sapiens), Q9UIF8. AlphaScreen BAZ2B-H3K14Ac peptide displacement. Potency, µM (doses to about 114 µM), for the others: at the top dose activity change, negative = inhibition, usual class: inhibitors. hit rate 4.4% among 360,000. AID 504333, 2011; note: % is set by controls: 0 for no effect and ±100 for the full control effect; nearly all actives have a fitted effect of over 60% in size
Target sequence (Q9UIF8 whole entry, looked up, the tested form may be a part): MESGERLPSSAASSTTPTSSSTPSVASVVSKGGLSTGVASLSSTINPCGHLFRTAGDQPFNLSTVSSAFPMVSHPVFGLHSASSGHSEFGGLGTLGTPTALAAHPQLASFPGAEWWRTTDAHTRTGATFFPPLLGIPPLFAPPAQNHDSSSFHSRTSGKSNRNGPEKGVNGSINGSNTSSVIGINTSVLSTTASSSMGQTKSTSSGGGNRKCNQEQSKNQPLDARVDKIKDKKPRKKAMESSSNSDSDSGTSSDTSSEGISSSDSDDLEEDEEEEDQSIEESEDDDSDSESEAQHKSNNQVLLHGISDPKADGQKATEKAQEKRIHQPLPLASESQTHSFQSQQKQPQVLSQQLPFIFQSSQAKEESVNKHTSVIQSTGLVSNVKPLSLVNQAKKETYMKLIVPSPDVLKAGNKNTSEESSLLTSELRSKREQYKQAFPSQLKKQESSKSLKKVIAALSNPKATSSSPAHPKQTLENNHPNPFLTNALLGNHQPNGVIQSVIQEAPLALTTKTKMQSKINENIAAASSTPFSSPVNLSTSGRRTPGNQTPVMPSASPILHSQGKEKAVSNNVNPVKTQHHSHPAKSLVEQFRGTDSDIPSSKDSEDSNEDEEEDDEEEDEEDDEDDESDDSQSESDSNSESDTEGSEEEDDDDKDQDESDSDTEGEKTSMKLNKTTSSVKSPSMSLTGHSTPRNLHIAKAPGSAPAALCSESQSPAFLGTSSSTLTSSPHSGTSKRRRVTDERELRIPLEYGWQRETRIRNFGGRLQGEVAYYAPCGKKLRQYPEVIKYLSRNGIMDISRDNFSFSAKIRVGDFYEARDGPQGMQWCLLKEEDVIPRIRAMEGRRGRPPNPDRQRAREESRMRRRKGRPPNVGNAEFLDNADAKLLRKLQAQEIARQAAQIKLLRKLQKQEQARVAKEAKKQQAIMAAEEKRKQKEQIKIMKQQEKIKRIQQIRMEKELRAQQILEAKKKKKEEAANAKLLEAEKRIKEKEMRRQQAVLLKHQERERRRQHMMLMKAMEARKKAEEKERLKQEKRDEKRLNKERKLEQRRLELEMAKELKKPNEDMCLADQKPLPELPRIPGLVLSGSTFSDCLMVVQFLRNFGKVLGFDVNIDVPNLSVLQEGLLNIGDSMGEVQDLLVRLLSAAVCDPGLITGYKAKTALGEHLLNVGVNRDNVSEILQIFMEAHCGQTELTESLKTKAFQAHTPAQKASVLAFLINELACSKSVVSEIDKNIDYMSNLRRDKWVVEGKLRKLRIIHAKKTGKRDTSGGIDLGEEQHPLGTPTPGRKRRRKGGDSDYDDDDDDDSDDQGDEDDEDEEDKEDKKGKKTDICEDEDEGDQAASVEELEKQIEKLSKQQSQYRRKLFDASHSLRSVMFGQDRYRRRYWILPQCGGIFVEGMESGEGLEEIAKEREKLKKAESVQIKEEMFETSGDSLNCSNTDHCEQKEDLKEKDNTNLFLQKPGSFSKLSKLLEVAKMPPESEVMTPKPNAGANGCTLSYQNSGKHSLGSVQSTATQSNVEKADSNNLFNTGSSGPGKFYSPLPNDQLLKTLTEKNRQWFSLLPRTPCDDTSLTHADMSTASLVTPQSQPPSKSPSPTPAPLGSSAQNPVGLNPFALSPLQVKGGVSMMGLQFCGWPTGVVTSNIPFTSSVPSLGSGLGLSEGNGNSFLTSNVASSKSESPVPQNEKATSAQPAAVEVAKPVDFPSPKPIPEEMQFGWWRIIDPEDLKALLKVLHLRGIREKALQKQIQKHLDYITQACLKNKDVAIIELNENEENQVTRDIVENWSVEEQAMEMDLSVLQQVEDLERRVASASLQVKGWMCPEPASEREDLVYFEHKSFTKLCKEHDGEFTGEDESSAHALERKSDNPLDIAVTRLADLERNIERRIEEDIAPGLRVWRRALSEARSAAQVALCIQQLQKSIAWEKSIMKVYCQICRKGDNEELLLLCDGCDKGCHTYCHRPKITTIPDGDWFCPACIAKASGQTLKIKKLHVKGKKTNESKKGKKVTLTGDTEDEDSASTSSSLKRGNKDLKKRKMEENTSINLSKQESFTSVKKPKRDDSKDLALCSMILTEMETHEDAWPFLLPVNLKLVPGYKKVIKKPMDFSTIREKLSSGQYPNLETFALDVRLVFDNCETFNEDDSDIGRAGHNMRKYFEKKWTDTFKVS
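AlphaScreen displacement: compounds (up to 110uM) incubated 30 min at room temperature with a preformed 50 nM BAZ2B/50 nM biotinylated H3K14Ac peptide complex in PBS pH 7.4 with Tween-20. Donor and acceptor beads at 10 ug/mL final added, 20 min light-protected before reading.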
JMJD2A Tudor = qHTS Assay for Inhibitors of JMJD2A-Tudor Domain; hit rate 4.4% among 390,000; Lysine-specific demethylase 4A (Homo sapiens), O75164; Potency, µM (series often up to 114 µM), for inactives: at the top dose activity change, negative = inhibition, hits mostly inhibitors; AID 504339, 2011; AlphaScreen JMJD2A-Tudor / H3K4me3 peptide binding; note: % is set by controls: 0 for no effect and ±100 for the full control effect; nearly all actives have a fitted effect of over 50% in size
* marks the source's active call; other numbers are inactive results; ? = inconclusive; · = no result given; [ ] = remark or other dose. Calls come from the whole dose curve; as a rule, active = well fitted curve in the direction sought with a large enough effect; inconclusive = small, poorly fitted or top-dose-only effect, or another doubt; inactive = no such curve, though single readings can be large; an effect the other way counts as inactive or inconclusive. Potency is the fitted concentration of half-maximal effect.

SMILES | L3MBTL1 inh | HP1b chromo inh | Sfp inh | G9a block | BAZ2B inh | JMJD2A Tudor
CC(=O)CC(=O)[C@@]1(O)CC[C@@H]2[C@@H]3C=C(C)C4=CC(=O)CC[C@@H]4[C@H]3CC[C@]21C | · | · | 10% | 11%[21.5 µM] | · | ·
O=C(Cc1ccccc1)NCC(=O)N1CCc2ccccc2C1 | · | 21% | 9% | -11% | 8% | -10%
[O-][N+](=Cc1ccccc1)c1ccc(Cl)cc1 | · | 1% | · | · | · | -22%
O=C(CN1CCCCC1)Nc1c2c(nc3ccccc13)N(c1ccccc1)CC2 | 2% | ? | -24% | 14µM* | 56µM* | ?
N#Cc1c(-n2cccc2/C=N/O)sc2c1CCCC2 | -26% | ? | 15% | ? | 45µM* | 45µM*
CCCC(=O)Nc1c2c(nc3ccccc13)N(c1ccccc1)CC2 | · | 33% | 28% | -3% | 13% | 13%
Nc1[nH]n(-c2ccccc2)c(=O)c1N=Nc1ccccc1 | ? | ? | 9% | 4.5µM* | 7.9µM* | 13µM*
COc1cccc(NC(=O)c2sc3nc(C)c(C(=O)Nc4ccc(C)cc4C)c(-c4ccccc4Cl)c3c2N)c1 | · | 68% | · | -1%[59 µM] | -3% | 7%
NC(Cc1cc(I)c(Oc2cc(I)c(O)c(I)c2)c(I)c1)C(=O)O (stereo not given) | · | · | -2% | -38%[2.33 µM] | · | ·
NC(=O)c1ccc[n+](Cc2ccccc2)c1 | ? | 34% | 1% | 71µM* | 1% | -5%
CCc1c(C(C)S(=O)(=O)c2ccccc2)[nH]c(=O)n1CC (stereo not given) | 4% | -32% | 50µM* | 3.5µM* | -13% | ?
CC1=C(C)/C(=N\OC(=O)/C=C/c2ccccc2)C=CC1=O | 3% | ? | 9% | 1% | -6% | 18µM*
O=c1cc(CO)oc(CN2CCN(c3ccccc3)CC2)c1O | -2% | -6% | -5% | 22µM* | -31% | 50µM*
CCOC(=O)C(C)CC(C)C(=O)N1CCOCCOCCN(C(=O)C(C)CC(C)C(=O)OCC)CCOCC1 (stereo not given) | 4% | 32% | 16% | 2% | 8% | 2%[57.1 µM]
COc1ccc(NC(=O)c2cccc(C(=O)Nc3ccc(OC)cc3)n2)cc1 | 7% | · | ? | 71µM* | -19% | ·
C=CCOc1ccccc1CN1CCC(Cc2ccccc2)CC1 | -10% | ? | -16% | · | ? | 3.2µM*
COc1ccc(CCN(C)C/C=C/c2ccccc2[N+](=O)[O-])cc1OC | -5% | -18% | -10% | · | ? | 22µM*
O=C(CSc1nc2ncccc2o1)Nc1ccc(Cl)cc1F | · | 14% | · | 12%[59 µM] | -6% | -14%
CCC12C=C(/C=C/c3ccccc3)C(CC)(C1)C(c1ccccc1)CC2=O (stereo not given) | · | · | -9% | · | · | ·
CC(C)OCCCn1c(=O)c2ccccc2n2c(CCC(=O)O)nnc12 | · | 16% | 2% | 2% | -35% | -11%
CS(=O)(=O)N(Cc1ccco1)CC(O)Cn1c2ccccc2c2ccccc21 (stereo not given) | -10% | -18% | 7% | 14µM* | ? | ?
COc1ccc(N2CCN(C(=O)COC(=O)CCOc3ccccc3C)CC2)cc1 | -10% | -21% | · | 32µM* | ? | ?
CCOC(=O)C(NCc1ccc(F)cc1)(NC(=O)c1ccccc1)C(F)(F)F (stereo not given) | -18% | 39% | -12% | -3%[59 µM] | 75% | -3%
COc1ccc(N2CCN(Cc3cc(=O)oc4cc5c(cc34)CCCC5)CC2)cc1 | -2% | 28% | 1% | 8%[59 µM] | 5% | -9%
O=C(COc1ccccc1)N1CCN(c2ccc([N+](=O)[O-])c(N3CCCCC3)c2)CC1 | -16% | -24% | 12% | ? | ? | ?
Cc1cc(C)c2c(=O)[nH]c(SCC(=O)N(C)C)nc2n1 | 1% | 16% | 8% | -4% | 4% | -12%
COC(=O)CCCCC(=O)C1C(=O)CC(C)(C)C(C(=O)OC)C1=O (stereo not given) | -1% | 17% | 9% | ? | -1% | ?
COc1cc(/C=C/C(=O)C2C(=O)C=C(C)OC2=O)cc(OC)c1O (stereo not given) | -12% | -2% | -26% | 50µM* | 56µM* | -31%
